Compound activity (PubChem BioAssay)
IDE cell inh = human IDE inhibitors in live cells, primary screen, fluorescence polarization, HEK cells, FAbetaB substrate; Insulin-degrading enzyme (Homo sapiens), P14735; FAbetaB cleavage; inhibition, % at 5.59 µM; 320,000 tested, 0.41% active;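 active means percent inhibition above the average of all tested compounds plus 3 SD, set per screening campaign, cut at about 16% in these data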;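 further: IDE supplied by intact live HEK cells; FP after avidin binding of uncleaved biotin substrate so inhibition keeps polarization high; 0% = DMSO wells and 100% = 60 µM reference IDE inhibitor Ii1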
Target sequence (P14735 whole entry, looked up): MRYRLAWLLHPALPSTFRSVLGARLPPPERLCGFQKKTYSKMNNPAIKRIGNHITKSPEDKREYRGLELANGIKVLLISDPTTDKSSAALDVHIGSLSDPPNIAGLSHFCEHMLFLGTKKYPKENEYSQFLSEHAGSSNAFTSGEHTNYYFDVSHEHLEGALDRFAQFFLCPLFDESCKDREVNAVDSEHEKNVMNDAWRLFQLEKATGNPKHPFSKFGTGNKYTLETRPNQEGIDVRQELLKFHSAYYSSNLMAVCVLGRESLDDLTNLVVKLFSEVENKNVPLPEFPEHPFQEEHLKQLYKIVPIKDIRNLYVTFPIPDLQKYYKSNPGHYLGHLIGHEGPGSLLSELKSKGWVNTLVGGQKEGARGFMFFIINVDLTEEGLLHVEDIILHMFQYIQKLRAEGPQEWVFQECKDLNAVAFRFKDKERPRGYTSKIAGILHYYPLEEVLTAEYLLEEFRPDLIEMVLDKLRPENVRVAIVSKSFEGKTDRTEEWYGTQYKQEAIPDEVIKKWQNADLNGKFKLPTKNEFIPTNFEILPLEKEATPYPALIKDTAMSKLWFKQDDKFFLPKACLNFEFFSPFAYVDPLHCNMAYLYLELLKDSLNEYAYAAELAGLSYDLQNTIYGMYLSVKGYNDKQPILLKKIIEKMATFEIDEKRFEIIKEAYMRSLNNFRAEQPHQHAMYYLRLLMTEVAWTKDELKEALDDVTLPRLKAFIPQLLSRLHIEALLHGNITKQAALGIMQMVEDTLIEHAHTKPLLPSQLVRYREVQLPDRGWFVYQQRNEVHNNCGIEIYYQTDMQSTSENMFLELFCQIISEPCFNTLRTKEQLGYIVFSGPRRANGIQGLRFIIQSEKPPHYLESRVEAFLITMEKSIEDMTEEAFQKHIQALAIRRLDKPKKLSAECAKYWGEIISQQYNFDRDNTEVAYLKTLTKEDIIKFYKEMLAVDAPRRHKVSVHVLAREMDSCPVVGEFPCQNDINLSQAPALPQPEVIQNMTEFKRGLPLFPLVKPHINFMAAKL
CRFR2-BP antag = antagonists of CRF-BP/CRF-R2 complex, primary screen, cell-based, HEK293, calcium dye fluorescence, uHTS | CRF-induced calcium fluorescence | AID 588475, 2011 | 350,000 tested, 0.59% active | inhibition, % at 11.8 µM;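 active means inhibition of the ligand-induced calcium signal above about 50% at the single tested concentration, limit read from the data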
RTF Ca sens inh = cardiac RTF calcium sensitivity inhibitors, primary screen, biochemical, IANBD-TnC fluorescence, EC70 calcium | Troponin I, cardiac muscle (Homo sapiens) + Troponin T, cardiac muscle (Homo sapiens) + … | IANBD-labeled cardiac RTF, Ca2+ fluorescence | inhibition, % at 7.15 µM | 340,000 tested, 0.12% active | AID 493244, 2011;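 active means inhibition above the mean inhibition of all tested compounds plus 3 SD, cut at about 17% in these data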;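 further: assay run at fixed EC70 calcium of 1.6 mM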
CRFR2-BP ag = agonists of CRF-BP/CRF-R2 complex, primary screen, cell-based, HEK293, calcium dye fluorescence, uHTS; calcium dye fluorescence (FLIPR); percent of saturating CRF peptide response; activation, % at 13.2 µM; 350,000 tested, 0.46% active; AID 588473, 2011;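 active means activation of at least 50%, plus an integration ratio under a set limit after plate pattern correction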;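 further: plate controls were neutral control wells without compound for no effect and CRF at EC100 for full effect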
cardiac RTF act = cardiac RTF calcium sensitivity activators, primary screen, biochemical, IANBD-TnC fluorescence, EC20 calcium | IANBD-labeled TnC RTF fluorescence at EC20 calcium; 0% EC20 calcium, 100% full calcium | activation, % at 7.2 µM | 340,000 tested, 0.24% active;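 active means activation above the mean over all tested compounds plus 3 SD, cut at about 30% in these data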;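 further: rise in fluorescence read as greater calcium sensitivity of cardiac thin filaments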
IDE cell activ = human IDE activators in live cells, primary screen, fluorescence polarization, HEK cells, FAbeta-B substrate; Insulin-degrading enzyme (Homo sapiens), P14735; FAbeta-B cleavage; 0% vehicle, 100% cell-free pure enzyme wells; activation, % at 5.96 µM; 340,000 tested, 0.073% active;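 active means activation above the mean of all tested compounds plus 3 SD, set per screening campaign, cut at about 17% in these data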
* marks the source's active call; other numbers are inactive results; i = inactive; . = no result shown; + = active, no number. Sampled rows, rich in hits. Any-hit rate of the full collection: about 1.5%.

SMILES | IDE cell inh | CRFR2-BP antag | RTF Ca sens inh | CRFR2-BP ag | cardiac RTF act | IDE cell activ
COc1ccc(/C=N\NC(=O)c2ccc(-c3ccccc3)cc2)c(OC)c1OC | . | 6 | -1 | 0 | 1 | -2
CSc1ccccc1NC(=O)C1CCN(S(C)(=O)=O)CC1 | 0 | -5 | -2 | 0 | -24 | 3
COC(=O)c1cc2c(=O)c3ccccc3oc2nc1/C=C/N(C)C | . | -173 | -41 | 198* | 48* | -126
CC(C)(C)OC(=O)N1CC2(CCCCC2)CC1Cc1ccc(C(F)(F)F)cc1 (centres undefined) | . | -13 | . | 6 | . | .
O=C(NC1CCC(O)CC1)c1cccnc1Sc1ccccc1Cl (centres undefined) | 0 | 2 | -2 | 2 | -3 | 4
CNC(=S)N/N=C/C1=CCC2CC1C2(C)C (centres undefined) | 2 | -9 | 4 | -3 | 1 | 5
CCN1/C(=C\c2ccc3cc(C)ccc3[n+]2CC)Sc2cc(C)c(C)cc21 | . | -157 | -104 | 114* | 58* | -169
Cc1ccc(NC(=O)CN(C)C(=O)COC(=O)c2nc3nccc(C)n3n2)cc1 | -4 | 3 | -6 | 0 | 5 | 4
Cc1cc(OC(C)C(=O)NCC2CCCO2)cc(C)c1Cl (centres undefined) | -6 | -2 | -5 | 0 | -5 | 4
COc1ccc(OC)c(/C=C2\SC(=S)N(Cc3cccnc3)C2=O)c1 | 4 | -183 | -15 | 136* | 9 | -13
Cn1cccc1/C=C1\SC(=S)N(NC(=O)c2ccccc2Cl)C1=O | 4 | 2 | -16 | 2 | 10 | -5
O=C(Nc1ccc(N2CCCCCC2)cc1)c1ccccc1Cl | 0 | 81* | -8 | -5 | 13 | 2
COc1ccc(CNC(=O)CN2CCN(S(=O)(=O)c3c(C)c(C)cc(C)c3C)CC2)cc1OC | -4 | 11 | -2 | -1 | -1 | 1
O=C(N/N=C/c1cc(Cl)cc(Cl)c1O)c1ccncc1 | 14 | -86 | -33 | 109* | 18 | -2
Cc1occc1C(=O)NNC(=O)COc1ccc(Br)cc1Br | 0 | -15 | 13 | -2 | 4 | -2
CC(=O)C(C(C)=O)c1cc(NS(=O)(=O)c2ccccc2)ccc1NS(=O)(=O)c1ccccc1 | 0 | -97 | -1 | 160* | -3 | 2
C/C(=N\NC(=O)c1ccccc1NC(=O)c1ccc(Cl)cc1)c1ccncc1 | -3 | 72* | -2 | 1 | -5 | -6
Cc1ccc(S(=O)(=O)N2CCOCC2)cc1C(=O)OCC(=O)NC1CCCC1 | 1 | 6 | -6 | -1 | 5 | 2
CC12CC3CC(C)(C1)CC(C(=O)NNC(=O)c1ccncc1)(C3)C2 | -1 | 66* | 0 | 0 | 0 | -2
COc1ccc(C)cc1NC(=O)CCc1ccc(S(=O)(=O)N2CCOCC2)cc1 | -2 | 6 | -6 | -2 | 0 | -1
COc1ccc(NC(=O)Nc2ccc(O)c3ccccc23)cc1 | 12 | 50* | . | -5 | . | .
Cc1ccc(S(C)(=O)=O)cc1C(=O)Nc1ccc(S(=O)(=O)Nc2nccs2)cc1 | -1 | 8 | -4 | 0 | 0 | 6
CCCCNc1ccc2c3c(cccc13)C(=O)N(CCCC)C2=O | . | -132 | i | 194* | + | 45*
COc1ccc(CNc2ncnc3c2[nH]c2ccccc23)cc1 | 60* | -6 | . | 15 | . | .
COc1ccccc1NS(=O)(=O)c1cc(NC(=O)c2sccc2C)ccc1N1CCOCC1 | -2 | 11 | 16 | 0 | -6 | 8
SMILES | IDE cell inh | CRFR2-BP antag | RTF Ca sens inh | CRFR2-BP ag | cardiac RTF act | IDE cell activ
O=S(=O)(Nn1c(O)c(C=C2N=c3ccccc3=N2)sc1=S)c1ccccc1 | -4 | 30 | 2 | 1 | 0 | -1
COc1cc(-c2noc(C)c2-c2ccc(N(C)C)nc2)cc(OC)c1OC | 3 | -17 | -2 | 53* | -7 | -1
COc1ccc(NC(=S)N2CCC(C(O)(c3ccccc3)c3ccccc3)CC2)cc1 | -2 | -18 | -25 | 1 | 12 | 0
O=C(c1ccc2c(c1)OCO2)C1CCCN(Cc2ccc(OC(F)F)cc2)C1 (centres undefined) | 0 | 7 | 5 | 1 | -6 | 1
COC1=C(Br)C(=O)c2ncccc2C1=O | . | 58* | 1 | -2 | 1 | 0
Cc1ccc(-c2nc3ccc(Br)cn3c2CC(C)(C)C)cc1 | . | -21 | . | 1 | . | .
CSc1nnc(C)c(/C=C/Nc2ccc(F)cc2F)n1 | 2 | 1 | -1 | 1 | -2 | -5
O=C(NCc1cccc(F)c1)c1cccc2c1C(=O)c1ccc(N3CCCC3)cc1S2(=O)=O | 13 | -49 | -85 | 91* | 76* | -5
CCOc1ccc(S(=O)(=O)N2CN(c3cccc(C(C)=O)c3)c3nc4ccccc4nc32)cc1 | 1 | 52* | 3 | 0 | -1 | 7
CC(=O)Nc1ccc(OCC(O)CN2C(C)CCCC2C)cc1 (centres undefined) | 4 | 18 | 14 | 0 | 0 | 5
COc1ccc(NC(=O)CSc2nnc(C)c3ccccc23)cc1 | -4 | 6 | -3 | 0 | 4 | -7
COc1ccccc1N(CC(=O)NCCSCc1ccco1)S(=O)(=O)c1ccccc1 | -2 | 13 | -12 | -2 | -6 | -1
Cc1cc(NC(=O)CCC(=O)N(CC(=O)NC2CCCC2)c2ccc(C(C)C)cc2)no1 | 1 | -6 | -2 | -2 | 4 | 3
CC1(C)OC(=O)C(=Cc2ccc(-c3ccc(S(N)(=O)=O)cc3)o2)C(=O)O1 | 12 | 81* | -6 | 1 | 1 | 4
CC(C)[C@H](NC(=O)OC(C)(C)C)C(=O)N/N=C/c1ccc2nccnc2c1 | 6 | 92* | -4 | 3 | 2 | 5
N#CC(C#N)=C1C=CC=CN1/C(=C\c1ccco1)C(=O)c1ccc(Cl)cc1 | 11 | -88 | -20 | 61* | 1 | -5
CS(=O)(=O)N(Cc1ccccc1)c1ccc(C(=O)N2CCOCC2)cc1 | 8 | -50 | -1 | 123* | 4 | 0
Cc1nn(C)c(C)c1N1C(=O)c2cccc3c(N)ccc(c23)C1=O | 7 | -398 | i | 330* | + | 12
C=CC[n+]1c(/C=C2\C=Cc3cc(C)ccc3N2CC)ccc2ccccc21 | 6 | 6 | -5 | 0 | -5 | 0
